# Test results published in PubChem BioAssay (EPA / NIEHS).
# Results filed as inconclusive are left out. Activity calls are given as the source filed them. How the source made its calls: active means hit-call score of the fitted dose curve at least 0.9, where 1 is the maximum; inconclusive means response in the unintended direction; inactive means score below 0.9.
# What was measured:
# [1] = TOX21_p53_BLA_p2_viability: Viability Assessment in the Tox21 HCT-116 p53 Agonism Beta-lactamase Assay, Phase 2 (AID 2283591);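 further: compound exposure lasted 16 h at 37 °C; actives lower the ATP signal meaning cytotoxicity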
# Outline: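 HCT116 p53-bla cells, 4000/well, dosed after 5 h plating (217-fold dilution of DMSO stocks) and incubated 16 h at 37C. Viability taken as cellular ATP by CellTiter-Glo luminescence after 30 min RT; signal loss marks cytotoxicity.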
# [2] = target: Cellular tumor antigen p53 (Homo sapiens) (UniProt P04637); test: TOX21_p53_BLA_p2_ratio: Tox21 HCT-116 p53 Agonism Beta-lactamase Assay, Ratio, Phase 2 (AID 2283592)
# Sequence of Cellular tumor antigen p53 (Homo sapiens) (P04637 whole entry, looked up): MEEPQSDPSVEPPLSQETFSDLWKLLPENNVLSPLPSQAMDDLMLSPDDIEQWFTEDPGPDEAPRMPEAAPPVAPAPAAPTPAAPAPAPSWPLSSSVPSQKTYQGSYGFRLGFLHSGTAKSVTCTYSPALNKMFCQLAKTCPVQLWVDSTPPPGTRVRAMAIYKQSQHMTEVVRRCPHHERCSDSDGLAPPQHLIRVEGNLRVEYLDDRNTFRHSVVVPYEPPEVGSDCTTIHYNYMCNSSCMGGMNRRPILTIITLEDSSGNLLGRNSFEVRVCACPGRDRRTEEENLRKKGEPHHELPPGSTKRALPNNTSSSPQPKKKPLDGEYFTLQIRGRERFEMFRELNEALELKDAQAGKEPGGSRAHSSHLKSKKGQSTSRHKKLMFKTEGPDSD
# Outline: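 Ratio endpoint: beta-lactamase cleavage of CCF4-AM, blue (460 nm) over green (530 nm). HCT116 reporter line; 16 h treatment, 37C; substrate 2 h RT.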
# [3] = TOX21_p53_BLA_p3_viability: Viability Assessment in the Tox21 HCT-116 p53 Agonism Beta-lactamase Assay, Phase 3 (AID 2283593);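 further: cells exposed to compound for 16 h before reading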
# Outline: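 HCT116 cells, 4000/well, dosed 5 h after plating by pin transfer (217-fold dilution from DMSO stock) and incubated 16 h at 37C, 5% CO2. Viability read as ATP luminescence with CellTiter-Glo after 30 min at room temperature.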
# [4] = target: Cellular tumor antigen p53 (Homo sapiens) (UniProt P04637); test: TOX21_p53_BLA_p3_ratio: Tox21 HCT-116 p53 Agonism Beta-lactamase Assay, Ratio, Phase 3 (AID 2283596)
# Outline: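 Cells were seeded at 4000/well, rested 5 h at 37C, then dosed with DMSO compound solutions (217-fold dilution) for 16 h. CCF4-AM substrate was loaded for 2 h at room temperature, and the 460/530 nm emission ratio was fitted for gain of signal versus DMSO.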
# [5] = TOX21_p53_BLA_p4_viability: Viability Assessment in the Tox21 HCT-116 p53 Agonism Beta-lactamase Assay, Phase 4 (AID 2283597);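 further: hits lower the luminescence signal meaning cytotoxicity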
# Outline: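 Cytotoxicity was inferred from loss of CellTiter-Glo luminescence. HCT116 cells had been dosed with compounds after 5 h plating, incubated 16 h at 37C and 5% CO2, and exposed to the CCF4-AM substrate for 2 h.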
# [6] = target: Cellular tumor antigen p53 (Homo sapiens) (UniProt P04637); test: TOX21_p53_BLA_p5_ratio: Tox21 HCT-116 p53 Agonism Beta-lactamase Assay, Ratio, Phase 5 (AID 2283599)
# Outline: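 HCT-116 p53-bla cells (4000/well) plated 5 h, dosed with compound (217-fold DMSO dilution) for 16 h at 37 C; CCF4-AM substrate 2 h at room temperature. Activity is the 460/530 nm emission ratio (405 nm excitation), fitted in gain-of-signal direction versus DMSO.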
# [7] = TOX21_p53_BLA_p5_viability: Viability Assessment in the Tox21 HCT-116 p53 Agonism Beta-lactamase Assay, Phase 5 (AID 2283600)
# Outline: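 Luciferase-coupled ATP quantitation of cells treated for 16 h (37C, 5% CO2) with test chemicals delivered in DMSO via a 217-fold dilution; 4000 cells/well; reagent incubated 30 min at room temperature before luminescence reading.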
# [8] = target: Cellular tumor antigen p53 (Homo sapiens) (UniProt P04637); test: TOX21_p53_BLA_p4_ratio: Tox21 HCT-116 p53 Agonism Beta-lactamase Assay, Ratio, Phase 4 (AID 2283601)
# Outline: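 HCT-116 p53 beta-lactamase reporter cells (4000/well) preincubated 5 h, then compound (217-fold dilution of DMSO stock) for 16 h at 37C. CCF4-AM substrate added 2 h at room temperature; 460/530 nm emission ratio fitted upward versus DMSO.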
Compound,outcome [1],outcome [2],outcome [3],outcome [4],outcome [5],outcome [6],outcome [7],outcome [8],AC50 [1],AC50 [3],AC50 [5],AC50 [6],AC50 [7],AC50 [8],AC50 [2],AC50 [4]
c1ccc(OCc2ccc(CCCN3CCOCC3)cc2)cc1,inactive,inactive,inactive,inactive,inactive,inactive,inactive,inactive,,,,,,,,
CN(C/C=C/c1ccccc1)Cc1cccc2ccccc12,inactive,inactive,inactive,inactive,inactive,inactive,inactive,inactive,,,,,,,,
C[C@@H](O[C@H]1OCCN(Cc2n[nH]c(=O)[nH]2)[C@H]1c1ccc(F)cc1)c1cc(C(F)(F)F)cc(C(F)(F)F)c1,,inactive,,inactive,,,,,31.3 µM (active),33.4 µM (active),29.1 µM (active),34.2 µM (active),37.5 µM (active),35.1 µM (active),,
CC(C)OC(=O)CCCCC(=O)OC(C)C,inactive,,inactive,inactive,inactive,,inactive,,,,,71.9 µM (active),,69 µM (active),60.5 µM (active),
O=C1c2c(O)cccc2[C@H]([C@@H]2O[C@H](CO)[C@@H](O)[C@H](O)[C@H]2O)c2cc(CO)cc(O)c21,inactive,inactive,inactive,inactive,inactive,inactive,inactive,inactive,,,,,,,,
CCCCc1oc2ccc(NS(C)(=O)=O)cc2c1C(=O)c1ccc(OCCCN(CCCC)CCCC)cc1,,inactive,,,,inactive,inactive,,34.7 µM (active),34.6 µM (active),23.7 µM (active),,,43.1 µM (active),,43.7 µM (active)
COCC(=O)O[C@]1(CCN(C)CCCc2nc3ccccc3[nH]2)CCc2cc(F)ccc2[C@@H]1C(C)C,,,,,,,,,13.1 µM (active),10.9 µM (active),9.78 µM (active),25.4 µM (active),15.8 µM (active),21.6 µM (active),22.4 µM (active),19.6 µM (active)
O=C(CCCN1CCC(O)(c2ccc(Br)cc2)CC1)c1ccc(F)cc1,inactive,inactive,inactive,inactive,inactive,inactive,inactive,inactive,,,,,,,,
CCC(C)Nc1ccc(NC(C)CC)cc1 (stereo not drawn),,inactive,,,,inactive,,inactive,15.1 µM (active),22.4 µM (active),19.2 µM (active),,30.1 µM (active),,,46.8 µM (active)
CCCCCCCC/C=C\CCCCCCCC(=O)N(CCO)CCO,inactive,inactive,inactive,inactive,inactive,inactive,inactive,inactive,,,,,,,,
CC(C)(O)c1ccccc1CC[C@@H](SCC1(CC(=O)O)CC1)c1cccc(/C=C/c2ccc3ccc(Cl)cc3n2)c1,,inactive,,,,,,,18.2 µM (active),19.4 µM (active),15.1 µM (active),17.6 µM (active),14.5 µM (active),18.8 µM (active),,33.8 µM (active)
CCCCCCCCC(CCCCCC)C(=O)O (stereo not drawn),inactive,inactive,,inactive,inactive,inactive,inactive,inactive,,65.9 µM (active),,,,,,
CCOc1ccccc1O[C@H](c1ccccc1)[C@H]1CNCCO1,inactive,inactive,inactive,inactive,inactive,inactive,inactive,inactive,,,,,,,,
OCCN1CCN(CCCN2c3ccccc3Sc3ccc(Cl)cc32)CC1,inactive,inactive,inactive,inactive,,inactive,inactive,inactive,,,15.8 µM (active),,,,,
CON=C(C(=O)N[C@@H]1C(=O)N2C(C(=O)O)=C(COC(N)=O)CS[C@H]12)c1ccco1,inactive,inactive,inactive,inactive,inactive,inactive,inactive,inactive,,,,,,,,
CCCCN(CCCC)c1ccc(C(=O)c2ccccc2C(=O)O)c(O)c1,,inactive,,,,,,,17.2 µM (active),23.1 µM (active),21.2 µM (active),52.2 µM (active),20.3 µM (active),45.5 µM (active),,39.8 µM (active)
CC1=C(/C=C/C(C)=C/C=C/C(C)=C/C=C/C=C(C)/C=C/C=C(C)/C=C/C2=C(C)C[C@@H](O)CC2(C)C)C(C)(C)C[C@H](O)C1,,,inactive,,,,,,40.1 µM (active),,36.6 µM (active),38.8 µM (active),43.2 µM (active),36.4 µM (active),38.8 µM (active),33.8 µM (active)
COCCCC/C(=N\OCCN)c1ccc(C(F)(F)F)cc1,inactive,inactive,inactive,inactive,inactive,inactive,inactive,inactive,,,,,,,,
COc1cc2c(N3CCN(C(=O)Nc4ccc(OC(C)C)cc4)CC3)ncnc2cc1OCCCN1CCCCC1,inactive,,inactive,,inactive,,inactive,,,,,34.7 µM (active),,25.2 µM (active),35.5 µM (active),36.9 µM (active)
O=C(CC(=O)C(F)(F)F)c1ccccc1,inactive,inactive,,inactive,inactive,inactive,inactive,inactive,,76.4 µM (active),,,,,,
CC[C@@H](C(=O)[C@@H](C)[C@@H](O)[C@H](C)CCc1ccc(C)c(O)c1C(=O)O)[C@H]1O[C@](CC)([C@H]2CC[C@](O)(CC)[C@H](C)O2)C[C@@H]1C,,,,,,,,,23 µM (active),23 µM (active),31.1 µM (active),36.2 µM (active),31.4 µM (active),14.6 µM (active),17.2 µM (active),30.3 µM (active)
